From PubChem BioAssay
Hits are enriched below; roughly 11% of the tested compounds scored in any of these assays.
IMPase inh: cell-permeable inhibitors of inositol monophosphatase (IMPase) | AID 901 | CHO-M1 cells, IP1 accumulation, HTRF TR-FRET ratio | inhibition (IP1 accumulation), % at 46.1 µM | 120,000 tested, under 10 active; active = well fitted curve in the direction sought with a large enough effect in the signal ratio, not every such curve was filed as active; inconclusive = small, poorly fitted or top-dose-only effect, or a change in a side signal; inactive = no such curve, though single readings can be large or run the other way; the % refers to the signal ratio;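 also: cells stimulated with carbachol in lithium chloride buffer; higher means more IMPase inhibition seen as more IP1 and lower FRET ratio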
Target sequence (P97697 whole entry, looked up): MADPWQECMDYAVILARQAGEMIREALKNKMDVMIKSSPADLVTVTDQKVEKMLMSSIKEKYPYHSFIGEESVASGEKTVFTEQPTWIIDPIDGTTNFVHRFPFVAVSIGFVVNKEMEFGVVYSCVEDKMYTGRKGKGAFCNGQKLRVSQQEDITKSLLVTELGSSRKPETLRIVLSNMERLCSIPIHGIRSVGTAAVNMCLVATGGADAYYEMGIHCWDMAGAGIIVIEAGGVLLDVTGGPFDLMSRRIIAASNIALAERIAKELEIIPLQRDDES
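In this qHTS, compounds (final up to 46 uM) act on CHO-M1 cells that are then activated through the M1 receptor with carbachol, in pH 7.4 buffer containing 50 mM LiCl, for 30 min. IP1 accumulation is quantified by the IP-One immunoassay.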
PNC inhibitor: inhibitors of perinucleolar compartment assembly. PC3M PTB-GFP, PNC prevalence imaging, 16 h; active compounds read low. activity change (PNC), negative = inhibition, % at 10 µM. actives 3.1% (n = 140,000);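 active = readout at or below -70, meaning at least 70% loss of cells showing the perinucleolar compartment, a nuclear body marking cancer cells; inconclusive = readout between -30 and a set limit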
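PC3M cells stably expressing PTB-GFP, 750–1000 cells/well, treated 16 h at 37 °C with compound (23 nl of library stock), in duplicate. After paraformaldehyde fixation and Hoechst stain, imaged at 20x; PNC prevalence scored by image analysis.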
IMPase Li cell: cell-permeable IMPase inhibitors with lithium potentiation; CHO-M1 cells, IP1 TR-FRET (IP-One), carbachol + lithium; Potency, µM (series often up to 59.4 µM), hits mostly inhibitors; actives 0.35% (n = 210,000); AID 1457; active = well fitted inhibition curve with a large enough effect; inconclusive = small, poorly fitted or top-dose-only effect; inactive = no such curve, though single readings can be large or run the other way;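 also: IP1 builds up when IMPase is blocked and the TR-FRET signal falls; nearly all actives have a fitted effect of over 50% in size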
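CHO cells stably expressing M1 receptor (2000/well, cultured 16–30 h) treated 30 min at 37C with compound plus low lithium. Cytosolic IP1 by TR-FRET (665/620 ratio and 620 channel) after 10 min lysis; AC50 by Hill fit.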
HPGD block: blocks human HPGD enzyme activity. P15428. AID 894. Potency, µM, most hits filed as inhibitors. actives 4.3% (n = 150,000). purified HPGD, NADH fluorescence kinetic, PGE2 substrate
Target sequence (P15428 whole entry, looked up): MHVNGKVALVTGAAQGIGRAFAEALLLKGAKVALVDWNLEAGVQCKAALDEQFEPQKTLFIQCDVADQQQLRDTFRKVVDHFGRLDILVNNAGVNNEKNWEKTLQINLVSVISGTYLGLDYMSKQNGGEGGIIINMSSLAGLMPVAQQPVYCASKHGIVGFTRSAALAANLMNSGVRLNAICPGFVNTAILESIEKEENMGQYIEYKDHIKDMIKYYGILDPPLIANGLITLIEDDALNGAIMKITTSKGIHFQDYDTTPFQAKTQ
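20 nM HPGD preincubated 15 min at room temperature with compound in 50 mM Tris-HCl pH 8, 0.01% Tween 20. Started with 1 mM NAD+ and 30 uM prostaglandin E2; NADH fluorescence (360/450 nm) read 5 times over 30-s intervals, last minus first.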
ALDH1A1 block: ALDH1A1 (human) enzyme inhibition; Purified ALDH1A1, NADH fluorescence, propionaldehyde substrate; Potency, µM (top dose mostly 75.3 µM), actives largely listed as inhibitors; actives 7.3% (n = 220,000); AID 1030
Numbers stand for hits; – = inactive; ? = inconclusive; · = no result given; ! = repeats disagree; [ ] = another dose, or the depositor's remark. Unless noted, calls follow the shape of the dose curve; as a rule, active = well fitted inhibition curve with a large enough effect (not every such curve was filed as active); inconclusive = small, poorly fitted or top-dose-only effect, or another doubt; inactive = no such curve, though single readings can be large or run the other way.

SMILES	IMPase inh	PNC inhibitor	IMPase Li cell	HPGD block	ALDH1A1 block
Cc1ccc(C)c(Cn2nnc3c(=O)[nH]c(C4CCCN(C(=O)CC(C)C)C4)nc32)c1 (configuration not stated)	–	–	–	10µM	–
CC(NC(=O)C(=O)NCC1CCCO1)c1ccccc1 (configuration not stated)	·	·	–	·	–
COc1ccc(CCN(C)CC(O)c2ccccc2)cc1OC (configuration not stated)	·	·	–	·	18µM
Nc1ccc(S(=O)(=O)O)cc1	·	·	–	–	31.6µM
Brc1cccc(CNCc2cccs2)c1	·	-89	–	–	–
COCCNC(=O)Cn1cc(C(=O)c2ccco2)c2ccccc21	·	·	–	·	–
CC1=C(C(=O)Nc2ccccc2)C(c2cccs2)n2nnnc2N1 (configuration not stated)	–[1.84 µM]	?	–	–	11µM
Cc1cc(C(F)(F)F)n(-c2nc(C(=O)N/N=C/c3ccc(F)cc3)cs2)n1	–	-106	–	28µM	?
COc1cc(-c2[o+]c3cc(O)cc(O)c3cc2O)cc(O)c1O	·	·	–	–	–[13.5 µM]
O=C(C1=COCCO1)N1CCN(C(c2ccccc2)c2ccccc2)CC1	–	–	–	–	8.9µM
O=C(C(Cc1ccccc1)n1cccc1)N1CCCCCC1 (configuration not stated)	–	–	–	28.2µM	–
CCOCCn1c(N2CCN(c3ccccc3)CC2)nc2c1c(=O)[nH]c(=O)n2C	·	·	–	·	–
CC1=NN(c2ccc(S(=O)(=O)O)cc2)C(=O)/C1=C\c1ccc(Cl)cc1	·	·	–	?	?
CCOC(=O)N1CCC(NC(=O)c2ccc3c(=O)n4c(nc3c2)CCCC4)CC1	–	–	–	–	2µM
CC(SCCc1ccccn1)C(=O)O (configuration not stated)	–	–	–	–	–
COc1cc(C(=O)NCc2nnc(SCC(=O)N3CCOCC3)o2)cc(OC)c1OC	·	·	–	·	–
CN(C)Cc1ccccc1-c1cc(NCc2cccs2)ncn1	·	·	–	·	–
CN(c1ccc(C(=O)NCCSCc2ccco2)cc1)S(C)(=O)=O	–	?	–	?	2.5µM
O=C(Cc1cccc(C(F)(F)F)c1)NCc1cccc(Cl)c1	–	?	–	–	–
NS(=O)(=O)c1ccc(NC(=S)Nc2ccc(C(=O)N3CCCCC3)cc2)cc1	·	·	–	·	17.8µM
CCOc1ccccc1N1CCN(C(=O)c2cc3c(s2)CCC3)CC1	–	–	–	–	–
COc1cccc(OCC(=O)NNC(=S)Nc2ccc(Cl)cc2Cl)c1	·	·	–	·	2µM
O=C(CCn1c(=O)oc2ccccc21)NCc1cccs1	–	–	–	–	–
CCOC(=O)N1CCN(Cc2nc3c(c(=O)n(C)c(=O)n3C)n2Cc2ccc(F)cc2)CC1	–	?	–	–	–
Cc1cc(N2CCN(C(=O)OC(C)(C)C)CC2)n2ncnc2n1	–	-88	·	·	–
SMILES	IMPase inh	PNC inhibitor	IMPase Li cell	HPGD block	ALDH1A1 block
O=C(Nc1nccs1)c1ccc(NC(=O)C2CC=CCC2C(=O)O)cc1 (configuration not stated)	·	·	–	·	3.98µM
O=C(Oc1ccccc1)N1CCC2(CCCN(c3ncccn3)C2)CC1	·	·	–	?	–
O=C(Nc1cccc(S(=O)(=O)N2CCCCC2)c1)c1ccc2c(=O)n3c(nc2c1)CCCCC3	–	–	·	·	2.5µM
CCC(C)n1c(=N)c(S(=O)(=O)c2ccc(C)cc2)cc2c(=O)n3cc(C)ccc3nc21 (configuration not stated)	–	·	·	·	·
O=C(Nc1ccc2c(c1)OCO2)c1cccc(S(=O)(=O)N2CCCC2)c1	–	?	–	–	?
O=[N+]([O-])c1ccc2c(c1)C(N1CCOCC1)/C(=C/COc1ccc(F)cc1)O2 (configuration not stated)	–	–	–	–	?
Cc1c(N=C2SCC(=O)N2/N=C\c2ccc(Br)cc2)c(=O)n(-c2ccccc2)n1C	–	–	–	–	–
Cn1c(=S)c2[nH]c(SCCN3C(=O)c4ccccc4C3=O)nc2n(C)c1=O	·	·	–	–	–[13.5 µM]
O=C(CSc1n[nH]c(-c2ccccc2)n1)c1ccc(O)c(O)c1	–	–	–	3.5µM	–
COc1ccc(NC(=O)C(NCC(C)C)c2ccccc2)cc1Cl (configuration not stated)	·	·	–	·	1.4µM
N#CC(c1ccc(O)cc1)N1CCOCC1 (configuration not stated)	–	-103	–	–	7.9µM
O=C(Cc1ccccc1)Nc1nc(-c2cccc([N+](=O)[O-])c2)cs1	–	-103	–	–	–
Cc1nc(SCC(=O)N2CCN(c3ccccc3)CC2)c2oc3ccccc3c2n1	–	–	–	?	40µM
Cc1cc(C)c2c(-n3cccc3)c(C(=O)NNS(=O)(=O)c3ccc(Br)cc3)sc2n1	–	–	–	–	0.089µM
C/C=C(\C)C(=O)OC1[C@@H]2C=C3C4CC(=O)OC(c5ccoc5)[C@]4(C)CCC3[C@@](C)(C2=O)C(C(O)C(=O)OC)C1(C)C (some centres not stated)	·	·	–	–	–
COc1ccc2[nH]c(=O)c(C(c3nnnn3C(C)(C)C)N(Cc3ccco3)CC3CCCO3)cc2c1 (configuration not stated)	–	–	15.8µM	?	?
CC(NC(=O)c1ccc(Br)o1)c1ccccc1 (configuration not stated)	·	·	–	·	?
COc1ccccc1CNC(=O)c1c(-c2ccccc2)nn(-c2ccccc2)c1C	–	–	–	–	4µM
COc1cccc(-c2ccc3ncnc(NCc4ccccc4)c3c2)c1	·	·	–	·	?
N=C(N)SCCON1C(=O)c2ccccc2C1=O	·	·	–	–	–[13.5 µM]
COc1cccc(NC(=O)CCSc2nc(-c3ccco3)cc(C(F)(F)F)n2)c1	–	·	·	·	·
Cc1cccc(NCCNc2cccc(C)c2)c1	–	–	–	–	–
C=CCc1ccc(OCCOCCOc2ccc(C)cc2[N+](=O)[O-])c(OC)c1	–	–	–	?	25µM
CCCCCn1c(Sc2nc3ccccc3s2)nc2c1c(=O)[nH]c(=O)n2C	–	–	13µM	–	?
Cc1ccc2c(CSc3nnc(N)s3)cc(=O)oc2c1	–	–	–	20µM	22µM
SMILES	IMPase inh	PNC inhibitor	IMPase Li cell	HPGD block	ALDH1A1 block
CCCCOC(=O)CSc1nc(N)c(C#N)c(-c2ccc(OCC)cc2)c1C#N	?	?	?	–	20µM
COC(=O)c1cn(NC(=O)Cn2nc([N+](=O)[O-])c(Br)c2C)c(=O)c2ccccc12	·	·	–	·	–
CC(=O)Nc1ccc(OCC(O)Cn2c3ccccc3c3ccccc32)c(C)c1 (configuration not stated)	–	–	–	25.1µM	–
Cc1cc(C)c2c(NC(=O)CCl)nn(C)c2n1	·	·	–	·	?
CCNc1ncc2nc(-c3cc(F)cc(F)c3)c(=O)n(C)c2n1	·	·	–	·	?
COC(=O)c1ccc(NS(=O)(=O)N(C)C)cc1	–	–	–	?	–
Cc1cc(C(=O)COC(=O)CC2Sc3ccccc3NC2=O)c(C)n1-c1ccccc1 (configuration not stated)	·	–	–	–	?
CCC/C=C(\CCC)C(NS(=O)(=O)c1ccccc1)c1ccc(C(F)(F)F)cc1 (configuration not stated)	·	·	–	–	–
